Laboratory results as given in PubChem BioAssay (NCI).
The panel holds about 83,000 compounds, 20% with a hit somewhere; the sample as a whole holds those more often.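 Interpretation: 100, growth as untreated; towards 0, rising growth inhibition; 0, no net growth; 0 to -100, cell death. Compounds scoring below 10 were considered active.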 A number with no mark means an inactive call. Active and inactive are the calls of the source.

system: NCI-H460 lung; experiment: NCI-60 one-dose screen, 48 h (100 = growth as untreated, 0 = no growth, -100 = all killed); details: 10 µM unless noted

Row | Structure (SMILES) | growth
1 | O=C1C=Cc2ncccc2C1=O | 111%
2 | COc1cc2c(cc1OC)C(=O)/C(=C/c1cc(-c3ccc4c(c3)OCO4)n[nH]1)C2 | -82.2% (active)
3 | CCN(CC)CCCCCCNc1ccnc2cc(Cl)ccc12 | 92.9%
4 | COC(c1ccccc1)(c1ccccc1)c1ccccc1 | 101%
5 | CC(CNc1nc(Nc2ccc(Cl)c(Cl)c2)nc(C(Cl)(Cl)Cl)n1)N(C)C (stereo unspecified) | -63% (active)
6 | COc1cccc2c1C(=O)c1c(O)c3c(c(O)c1C2=O)C[C@@](O)(C(=O)CO)C[C@@H]3OC1C[C@H](N)[C@H](O)[C@H](C)O1 (stereo partly specified) | 0.418% (active)
7 | NC(=O)[C@@H]1CC2CCC1C2 (stereo partly specified) | 97.2%
8 | COc1cc2[nH]c(C(=O)c3cc(OC)c(OC)c(OC)c3)c(N)c2cc1C#CCO | 7.9% (active)
9 | CN(C)c1ccc(N=C2C=CC(=O)C=C2)cc1 | 97.1%
10 | COc1ccc(C(=O)c2cc(OC)c(OC)c(OC)c2)cc1/C=C/C(=O)c1cc(OC)c(OC)c(OC)c1 | 83.7%
11 | Nc1c(C(=O)Nc2cccc(Br)c2)sc2nc3c(cc12)C(=O)CCC3 | 4.31% (active)
12 | O=C1NC(=Nc2ccc(S(=O)(=O)Nc3nccs3)cc2)S/C1=C\c1coc2ccccc2c1=O | 101%
13 | COc1ccc(C(=O)/C=C/c2cc(-c3cc(OC)c(OC)c(OC)c3)n[nH]2)cc1OC | -17.4% (active)
14 | COc1cc2[nH]c(C(=O)c3cc(OC)c(OC)c(OC)c3)c(N)c2cc1C#CC1CC1 | 13.5%
15 | O=C(NC1=CC(=O)c2ccccc2C1=O)c1ccccc1 | 10.2%
16 | COC(=O)c1cc(=O)nc(N/N=C/c2ccc(C)cc2)s1 | 106%
17 | COc1cc(C(=O)/C=C/c2cc(-c3ccc4c(c3)OCO4)n[nH]2)cc(OC)c1OC | -55.2% (active)
18 | O=C(/C=C\c1ccc2c(c1)OCO2)/C=C/c1ccc2c(c1)OCO2 | 99.1%
19 | COc1cc(-c2cc(-c3nc4cc(Cl)c(Cl)cc4[nH]3)[nH]n2)cc(OC)c1OC | 69.7%

Row | Structure (SMILES) | growth
20 | COC1=C(Br)C(=O)C(OC)=C(Br)C1=O | 106%
21 | COc1ccc2c(c1)C/C(=C\c1cc(-c3ccc4c(c3)OCO4)n[nH]1)C2=O | 92.6%
22 | CC(C)(C)c1ccc(OP(=S)(N/N=C/c2ccccc2O)Oc2ccc(C(C)(C)C)cc2)cc1 | 87%
23 | OCC12CCCC(CO)(COC1)C2O (stereo unspecified) | 100%
24 | COc1ccc(-c2cc(/C=C/C(=O)c3ccc(N)cc3)[nH]n2)cc1 | -50% (active)
25 | O=c1c(CNc2ccc(S(=O)(=O)Nc3ncccn3)cc2)coc2ccccc12 | 105%
26 | NC(Cc1ccc(O)cc1)C(=O)N/N=C/c1ccccc1O (stereo unspecified) | 108%
27 | COc1ccc2c(c1)C/C(=C\c1cc(-c3cc(OC)c(OC)c(OC)c3)n[nH]1)C2=O | 106%
28 | O=c1c(CNc2ccc(S(=O)(=O)Nc3nccs3)cc2)coc2ccccc12 | 102%
29 | Nc1c(C(=O)Nc2cccc(Cl)c2)sc2ncc(Cl)cc12 | 13.8%
30 | CCN(CC)CCCCCNc1cc(OC(=O)c2ccccc2)cc2cccnc12 | 163%
31 | Fc1ccc2nc(-c3cc(-c4ccc5c(c4)OCO5)n[nH]3)[nH]c2c1 | 40.9%
32 | C#Cc1cc2c(N)c(C(=O)c3cc(OC)c(OC)c(OC)c3)[nH]c2cc1OC | 15.6%
33 | Cc1cc(Cl)c2c(N(C)C)cccc2n1 | 104%
34 | COc1ccc(/C=C2\N=C(c3ccccc3)N(c3cc(OC)c(OC)cc3C(=O)N3N=C(C)CC3=O)C2=O)cc1 | 94.4%
35 | COc1ccc2nc(-c3c(-c4ccccc4)nc4ncccn34)[nH]c2c1 | 106%
36 | O=C1C=C(C(O)c2ccc(O)cc2)C(=O)c2ccccc21 (stereo unspecified) | 107%
37 | Cc1ccc(-c2nc3ccc(Cl)cc3c(=O)n2N2C(=O)CSC2c2ccccc2Cl)cc1 (stereo unspecified) | 48.5%
38 | NS(=O)(=O)c1ccc(CCNC(=O)/C=C/c2ccc(Cl)cc2)cc1 | 98%

system: HOP-92 NSCLC; experiment: as above; details: 10 µM unless noted

Row | Structure (SMILES) | growth
39 | O=C1C=Cc2ncccc2C1=O | 97%
40 | COc1cc2c(cc1OC)C(=O)/C(=C/c1cc(-c3ccc4c(c3)OCO4)n[nH]1)C2 | -4.09% (active)
41 | CCN(CC)CCCCCCNc1ccnc2cc(Cl)ccc12 | 98.8%
42 | COC(c1ccccc1)(c1ccccc1)c1ccccc1 | 147%
43 | CC(CNc1nc(Nc2ccc(Cl)c(Cl)c2)nc(C(Cl)(Cl)Cl)n1)N(C)C (stereo unspecified) | -17.7% (active)
44 | COc1cccc2c1C(=O)c1c(O)c3c(c(O)c1C2=O)C[C@@](O)(C(=O)CO)C[C@@H]3OC1C[C@H](N)[C@H](O)[C@H](C)O1 (stereo partly specified) | -26.2% (active)
45 | NC(=O)[C@@H]1CC2CCC1C2 (stereo partly specified) | 71.1%
46 | COc1cc2[nH]c(C(=O)c3cc(OC)c(OC)c(OC)c3)c(N)c2cc1C#CCO | 21.6%
47 | CN(C)c1ccc(N=C2C=CC(=O)C=C2)cc1 | 77.5%
48 | COc1ccc(C(=O)c2cc(OC)c(OC)c(OC)c2)cc1/C=C/C(=O)c1cc(OC)c(OC)c(OC)c1 | 83.8%
49 | Nc1c(C(=O)Nc2cccc(Br)c2)sc2nc3c(cc12)C(=O)CCC3 | 79.3%
50 | O=C1NC(=Nc2ccc(S(=O)(=O)Nc3nccs3)cc2)S/C1=C\c1coc2ccccc2c1=O | 95.3%
51 | COc1ccc(C(=O)/C=C/c2cc(-c3cc(OC)c(OC)c(OC)c3)n[nH]2)cc1OC | 42.8%
52 | COc1cc2[nH]c(C(=O)c3cc(OC)c(OC)c(OC)c3)c(N)c2cc1C#CC1CC1 | 17.2%
53 | O=C(NC1=CC(=O)c2ccccc2C1=O)c1ccccc1 | -84.1% (active)
54 | COC(=O)c1cc(=O)nc(N/N=C/c2ccc(C)cc2)s1 | 66.4%
55 | COc1cc(C(=O)/C=C/c2cc(-c3ccc4c(c3)OCO4)n[nH]2)cc(OC)c1OC | 73%
56 | O=C(/C=C\c1ccc2c(c1)OCO2)/C=C/c1ccc2c(c1)OCO2 | 87.8%
57 | COc1cc(-c2cc(-c3nc4cc(Cl)c(Cl)cc4[nH]3)[nH]n2)cc(OC)c1OC | 61.2%

Row | Structure (SMILES) | growth
58 | COC1=C(Br)C(=O)C(OC)=C(Br)C1=O | 153%
59 | COc1ccc2c(c1)C/C(=C\c1cc(-c3ccc4c(c3)OCO4)n[nH]1)C2=O | 87.2%
60 | CC(C)(C)c1ccc(OP(=S)(N/N=C/c2ccccc2O)Oc2ccc(C(C)(C)C)cc2)cc1 | 70.6%
61 | OCC12CCCC(CO)(COC1)C2O (stereo unspecified) | 30.9%
62 | COc1ccc(-c2cc(/C=C/C(=O)c3ccc(N)cc3)[nH]n2)cc1 | 73.6%
63 | O=c1c(CNc2ccc(S(=O)(=O)Nc3ncccn3)cc2)coc2ccccc12 | 102%
64 | NC(Cc1ccc(O)cc1)C(=O)N/N=C/c1ccccc1O (stereo unspecified) | 56.6%
65 | COc1ccc2c(c1)C/C(=C\c1cc(-c3cc(OC)c(OC)c(OC)c3)n[nH]1)C2=O | 79.1%
66 | O=c1c(CNc2ccc(S(=O)(=O)Nc3nccs3)cc2)coc2ccccc12 | 80.1%
67 | Nc1c(C(=O)Nc2cccc(Cl)c2)sc2ncc(Cl)cc12 | 91.9%
68 | CCN(CC)CCCCCNc1cc(OC(=O)c2ccccc2)cc2cccnc12 | 99.1%
69 | Fc1ccc2nc(-c3cc(-c4ccc5c(c4)OCO5)n[nH]3)[nH]c2c1 | 64.9%
70 | C#Cc1cc2c(N)c(C(=O)c3cc(OC)c(OC)c(OC)c3)[nH]c2cc1OC | -4.39% (active)
71 | Cc1cc(Cl)c2c(N(C)C)cccc2n1 | 115%
72 | COc1ccc(/C=C2\N=C(c3ccccc3)N(c3cc(OC)c(OC)cc3C(=O)N3N=C(C)CC3=O)C2=O)cc1 | 78.2%
73 | COc1ccc2nc(-c3c(-c4ccccc4)nc4ncccn34)[nH]c2c1 | 111%
74 | O=C1C=C(C(O)c2ccc(O)cc2)C(=O)c2ccccc21 (stereo unspecified) | -2.83% (active)
75 | Cc1ccc(-c2nc3ccc(Cl)cc3c(=O)n2N2C(=O)CSC2c2ccccc2Cl)cc1 (stereo unspecified) | -4.8% (active)
76 | NS(=O)(=O)c1ccc(CCNC(=O)/C=C/c2ccc(Cl)cc2)cc1 | 100%
